Hits are enriched below; roughly 12% of the tested compounds scored in any of these assays.
L3MBTL1 block: blocks human L3MBTL1; Q9Y468; AlphaScreen L3MBTL1–H3K9me1 peptide binding; Potency, µM (highest dose often 57.1 µM), inactives show top-dose activity, negative = inhibition, most hits filed as inhibitors; actives 0.66% (n = 230,000); also: % is scaled to controls: 0 for no effect and ±100 for the full control effect; nearly all actives have a fitted effect of over 60% in size
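Read-out is AlphaScreen signal from streptavidin donor and nickel chelate acceptor beads (10 ug/mL final each) bridging L3MBTL1 (50 nM) and biotinylated K9-monomethylated H3(1-15) peptide (75 nM), after 30 min compound exposure at room temperature.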
BAZ2B inh: blocks human BAZ2B; AlphaScreen BAZ2B-H3K14Ac peptide displacement; Q9UIF8; actives 4.4% (n = 360,000); Potency, µM (highest dose often 114 µM), inactives show at the highest dose activity change, negative = inhibition, actives largely listed as inhibitors; AID 504333; also: % is scaled to controls: 0 for no effect and ±100 for the full control effect; nearly all actives have a fitted effect of over 60% in size
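BAZ2B 50 nM plus b-H3(5-23)K14Ac 50 nM, PBS pH 7.4/0.01% Tween-20, 30 min RT; compound added (max 110 uM), 30 min RT; streptavidin donor/Ni-chelate acceptor beads 10 ug/mL final, 20 min dark; AlphaScreen read.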
HP1b chromo inh: blocks HP1-beta chromodomain binding to methylated histone tails; Potency, µM (top dose mostly 114 µM), inactives show at the highest dose activity change, negative = inhibition, hits mostly inhibitors; actives 0.56% (n = 390,000); P83916; AlphaScreen HP1-beta / biotin-H3K9me3 peptide binding; also: nearly all actives have a fitted effect of over 70% in size
Target sequence (P83916 whole entry, looked up): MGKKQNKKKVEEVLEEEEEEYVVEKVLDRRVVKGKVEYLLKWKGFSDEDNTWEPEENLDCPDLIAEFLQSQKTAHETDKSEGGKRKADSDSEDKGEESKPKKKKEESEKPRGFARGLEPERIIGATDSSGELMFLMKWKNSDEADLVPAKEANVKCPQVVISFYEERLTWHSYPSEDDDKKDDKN
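AlphaScreen: HP1-beta (50 nM) preformed 30 min with biotin-H3(1-18)K9me3 peptide (50 nM) in PBS pH 7.4, 0.01% Tween-20. Compound added for 30 min at RT, then streptavidin donor/nickel chelate acceptor beads (10 ug/mL) for 30 min.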
G9a inh: G9a (human) methyltransferase inhibition; G9a H3K9 monomethylation, AlphaScreen, 2 h; Potency, µM (series often up to 102 µM), for inactives: at the top dose activity, negative = inhibition, hits mostly inhibitors; actives 8.8% (n = 350,000); also: % is scaled to controls: 0 for no effect and ±100 for the full control effect; nearly all actives have a fitted effect of over 75% in size
Target sequence (Q96KQ7 913-1193 limits assumed): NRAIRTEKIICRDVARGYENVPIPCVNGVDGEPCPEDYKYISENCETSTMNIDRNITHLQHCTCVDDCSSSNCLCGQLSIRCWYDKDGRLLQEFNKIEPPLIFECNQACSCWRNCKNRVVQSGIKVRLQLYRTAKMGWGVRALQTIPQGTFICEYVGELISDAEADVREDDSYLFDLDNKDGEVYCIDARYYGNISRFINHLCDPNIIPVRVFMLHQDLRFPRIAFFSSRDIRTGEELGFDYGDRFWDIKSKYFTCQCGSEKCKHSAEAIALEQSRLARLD
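Enzyme 20 nM + cpd, 15 min RT; add b-H3K9 pep 500 nM / SAM 20 uM; 2 h RT; anti-H3K9me1 Ab 0.5 ug/mL + SA donor / anti-rabbit acceptor beads 20 ug/mL each, 10 min; AlphaScreen read.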
JMJD2A Tudor inh: inhibitors of human JMJD2A Tudor domain; AID 504339; actives 4.4% (n = 390,000); AlphaScreen JMJD2A-Tudor / H3K4me3 peptide binding; Potency, µM (doses to about 114 µM), without a hit: at the top dose activity change, negative = inhibition, actives largely listed as inhibitors; also: % is scaled to controls: 0 for no effect and ±100 for the full control effect; nearly all actives have a fitted effect of over 50% in size
Sfp inh: blocks B. subtilis Sfp PPTase activity | Q9F4F7 | Biochemical Sfp PPTase activity, qHTS | Potency, µM, without a hit: largest response in the series, negative = inhibition, usual class: inhibitors | actives 3.5% (n = 310,000) | AID 1490;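 also: the enzyme is Sfp with the accession as filed and its product quenches rhodamine fluorescence; 0% = enzyme reaction without inhibitor and -100% = no enzyme wells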
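Fluorescence-quenching assay with 15 nM Sfp, 5 uM rhodamine-CoA and 12.5 uM BHQ-2-labelled ybbR peptide in pH 7.6 Hepes/MgCl2 buffer. Enzyme was pre-incubated with compound for 15 min at room temperature. Rate was taken from the 30-min fluorescence change (525/598 nm).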
* hit, by the source's call; ? = inconclusive; . = no result shown; ! = not confirmed by another sample; [ ] = dose if it differs, or a comment. Calls follow the shape of the dose curve; as a rule, active = well fitted curve in the direction sought with a large enough effect; inconclusive = small, poorly fitted or top-dose-only effect, or another doubt; inactive = no such curve, though single readings can be large; an effect the other way counts as inactive or inconclusive. Potency is read from the fitted curve at half-maximal effect.

SMILES | L3MBTL1 block | BAZ2B inh | HP1b chromo inh | G9a inh | JMJD2A Tudor inh | Sfp inh
COC(=O)[C@@]1(Cc2ccc(OC)cc2)[C@H]2c3cc(C(=O)N(C)C)n(Cc4ccc(C)o4)c3C[C@H]2CN1C(=O)c1ccccc1 | . | . | . | . | . | 25µM*
O=C(NCCN1CCN(C(=O)c2ccc(Br)cc2)CC1)c1ccc(Br)cc1 | . | -5% | 39% | 1% | -21% | 8%
O=C(COC(=O)CNC(=O)c1ccc(Cl)cc1Cl)Nc1ccc(N2CCOCC2)cc1 | -5% | -12% | 14% | -51% | -23% | 6%
CCc1cc2c(nc1CC)CCN(CC/C(C)=N/OCC[C@@H]1C=C[C@H](OC(C)=O)[C@H](COC(C)=O)O1)C2 | . | . | . | . | . | -6%
CCCc1ccc(OC(C)C(=O)Nc2sc3c(c2C(=O)OC)CCCCC3)cc1 (stereo not given) | . | 3% | ? | 7.9µM* | 16% | .
O=C(O)c1ccc(N2CC3CC(C2)c2cccc(=O)n2C3)c(NC(=S)Nc2ccc(Br)cc2)c1 (stereo not given) | . | 2% | -23% | 32µM* | -21% | 56µM*
COc1cc(/C=C(\C#N)C(=O)c2ccc(O)c(O)c2)cc(I)c1O | 0.32µM* | 40µM* | 8.9µM* | 2.2µM* | 8.9µM* | .
CC(=O)N1CCN(C(=O)CSc2nc3c(cnn3-c3ccccc3)c(=O)[nH]2)CC1 | -4% | -7% | 28% | -38% | 8% | 12%
COC(=O)c1cn(NC(=O)c2cnccn2)c(=O)c2ccccc12 | -28% | 7.1µM* | 21% | ? | 11µM* | 9%
Cc1cc(C)c2cc3c(N)c(C(=O)Nc4c(C)[nH]c(=O)[nH]c4=O)sc3nc2c1 | 11% | 50µM* | 89% | -15% | ? | ?
CCCCCC(=O)NNC(=S)NC(=O)c1cccc([N+](=O)[O-])c1 | -4% | -33% | -18% | 7.9µM* | 35µM* | ?
O=C1NC(c2ccco2)Nc2sc3c(c21)CCN(Cc1ccccc1)C3 (stereo not given) | . | ? | -13% | 28µM* | ? | 22%
COc1ccc2c(c1)C(=O)[C@@H](OC(=O)Nc1ccc(C)c(Br)c1)[C@H](c1ccc(OC)c(Br)c1)O2 | . | . | . | . | . | -6%
O=C(COC(=O)c1ccc[nH]c1=O)Nc1ccc(S(=O)(=O)N2CCCC2)cc1 | . | -23% | 5% | 7%[12.7 µM] | ? | 4%
CCc1ccc(/C=C2/Sc3ccccc3N(CC(=O)NCC3CCCO3)C2=O)cc1 (stereo not given) | . | -12% | 5% | 29% | -28% | -5%
O=c1cc(-c2ccccc2Cl)oc2c(NS(=O)(=O)c3cc(Cl)cc(Cl)c3O)ccc(O)c12 | -23% | 50µM* | -32% | 50µM* | 56µM* | -17%
C=CCn1c(C)c(C(C)=O)c(N2CCN(C(c3ccccc3)c3ccccc3)CC2)nc1=S | -8% | -33% | 19% | -1% | -22%[57.1 µM] | 2%
CC(=O)[C@]1(O)Cc2c(O)c3c(c(O)c2[C@@H](O[C@H]2C[C@H](N)[C@H](O)[C@H](C)O2)C1)C(=O)c1c(O)cccc1C3=O | . | . | . | 14µM* | . | ?
COc1cccc(OC)c1C(=O)Nc1cccc(-c2cn3ccsc3n2)c1 | . | -26% | 13%[57 µM] | 5%[59 µM] | -23% | .
CCCCN(C)S(=O)(=O)c1ccc(C(=O)Nc2nnc(-c3ccco3)o2)cc1 | . | . | 23% | -44% | -17% | 17%
Cc1ccc(S(=O)(=O)N2CCN(S(=O)(=O)c3ccccc3Br)C2=O)cc1 | 5% | . | 73% | . | -14% | .
COc1cccc(NC(=O)COC(=O)c2ccc(S(=O)(=O)NCc3ccco3)cc2)c1 | . | ? | -28% | -4%[12.7 µM] | 35µM* | 7%
O=C1CCCc2oc3c(c21)CCCC3 | . | -21% | 2% | 50µM* | -3% | 18%
CCN1C/C(=C/c2sccc2C)c2nc3ccccc3c(C(=O)O)c2C1 | . | ? | 25% | -122%[59 µM] | ? | -5%
COc1cc(C(=O)N2CCN(c3ccccc3OC)CC2)c([N+](=O)[O-])cc1OC | 0% | 0% | 9% | 6%[0.501 µM] | -18% | 12%
SMILES | L3MBTL1 block | BAZ2B inh | HP1b chromo inh | G9a inh | JMJD2A Tudor inh | Sfp inh
O=C(/C=C/c1ccccc1)Nc1cccnc1 | 0% | -3% | 46% | . | -14% | -5%
COc1ccc(C2CC(c3c(O)cc(C)oc3=O)=NCCS2)c(OC)c1 (stereo not given) | -2% | -28% | 17% | ? | -10% | -1%
O=C(CCCN1C(=O)/C(=C/c2cccc(Br)c2)SC1=S)Nc1cccnc1 | -14% | -28% | 5% | ? | ? | -16%
O=C1C=C[C@@H](O)[C@H]2[C@@H]3C(=O)N(C4CCCCC4)C(=O)[C@@H]3CC[C@H]12 | . | . | . | . | . | 0%
COc1ccc(C(=O)NCC(=O)OCC(=O)N2N=C(c3ccc(Cl)cc3)CC2c2ccco2)cc1OC (stereo not given) | 7% | -27% | 17% | 20µM* | -35% | 8%
N#Cc1cccc(NC(=O)N2CCC3(CC2)CCN(C(=O)c2cnccn2)CC3)c1 | . | . | . | 5%[12.7 µM] | . | 24%
COc1ccc(CCC(C)NC(=O)Cc2ccc(OC)c(OC)c2)c(OC)c1 (stereo not given) | . | -6% | 9% | -13%[2.33 µM] | -14% | 9%
Cn1c(SCc2ccccc2F)nc2c([nH]c3ccccc32)c1=O | . | 0% | 29%[57 µM] | -7%[59 µM] | -4% | .
CCOc1ccccc1NC(=O)C(=O)N/N=C/c1ccc([N+](=O)[O-])cc1 | 8% | -10% | 28% | -1% | 4% | 11%
Cc1ccc(CN2CCSc3ccc(C(=O)Nc4ccc(C)cc4)cc32)cc1 | . | -6% | 33% | -23%[59 µM] | -10% | .
C[n+]1ccccc1/C=C/c1c(F)cccc1F | -1% | 8.9µM* | 15% | 25µM* | ? | -62%
Cc1ccc(/C=C/C(=O)Nc2nn[nH]n2)o1 | 0% | 35µM* | -21% | ? | 35µM* | -90%
CC(C)(c1ccccc1)c1ccc(OCC(O)CNC2CCN(Cc3ccccc3)CC2)cc1 (stereo not given) | -20% | 50µM* | ? | 40µM* | 2.8µM* | 79µM*
COC(=O)C(C)Sc1nnc2cc(C)c3cc(C)cc(C)c3n12 (stereo not given) | . | ? | 30% | 8.9µM* | -18% | .
COC(=O)c1c(NC(NC(=O)c2ccccc2)(C(F)(F)F)C(F)(F)F)sc2c1CCN(C)C2 | ? | 2% | -6% | -77% | -27% | 30%
C/C(CC(=O)Nc1cc(C)ccn1)=N\NC(=O)c1cccc(C)c1 | . | 89µM* | 18% | 103%[59 µM] | -12% | 7%
CCOc1cccc(C(=O)N(Cc2ccc(C(C)C)cc2)C2CCS(=O)(=O)C2)c1 (stereo not given) | . | 5% | 20% | -5%[59 µM] | -9% | .
COc1cccc(CC2(CO)CCCN(Cc3[nH]c4ccc(C)cc4c3C)C2)c1 (stereo not given) | -28% | ? | -19% | 45µM* | -22%[11.4 µM] | -2%
COC(=O)c1ccccc1S(=O)(=O)N1CCC(C(=O)OCC(=O)NC2CCCCC2C)CC1 (stereo not given) | 11% | 9% | 28% | 20µM* | -8% | .
Oc1ccc(/C=N/N2CCN(C3c4ccccc4-c4ccccc43)CC2)cc1O | -10% | 40µM* | 50µM* | . | 40µM* | 56µM*
CCC(=O)Nc1nnc(-c2ccc(Cl)s2)o1 | . | . | 25% | -10% | -19% | 4%
O=C(O)CSc1cccc2cccnc12 | -4% | ? | 9% | 14µM*! | 8% | 56µM*
Cn1cccc1Cc1nnc(SCC(=O)N2CCOCC2)n1-c1ccc(F)cc1 | -15% | -27% | 12% | ? | -31% | ?

Screens as filed in PubChem BioAssay.
